TRPM1 prom inh: inhibitors of MITF-dependent TRPM1 promoter reporter, primary screen, cell-based, SK-MEL-5, single point, luciferase; inhibition, % at 12.5 µM; 0.83% of 330,000 active; SK-MEL-5 TRPM1 promoter luciferase, 24 h;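 active means mean inhibition across replicates of 60% or more, whatever share of single replicates reaches that level; inconclusive means some that reach 60%, reason not given; inactive means mean inhibition across replicates below 60%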
aSyn 5UTR inh: MLPCN primary screen, SNCA 5' untranslated region | inhibition, % (tested at 7.5 µM) | alpha-synuclein 5'UTR reporter, inhibitor activity | 0.82% of 300,000 active | AID 1813, 2009; in the data active means inhibition above about 60%; inconclusive means no clear call, values can overlap the other calls;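 further: H4 neuroglioblastoma cells stably carrying SNCA 5'UTR luciferase fusion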
EBV LMP1 NFkB: EBV LMP1-driven NF-kappaB luciferase reporter inhibitors, primary screen, cell-based, luminescence, single point; LMP1-induced NF-kappaB luciferase reporter cells; inhibition, % at 12.5 µM; 0.69% of 350,000 active; AID 504558, 2011; in the data active means inhibition above about 41%; inconclusive means no clear call, values can overlap the other calls
PAX8 inh HTS: inhibitors of PAX8-driven TPO luciferase reporter, primary screen, RMG-I cells, single concentration. SteadyGlo, 24 h. inhibition, % at 12.6 µM. 1.2% of 360,000 active;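 active means mean replicate inhibition at least 60% with every replicate also reaching 60%; inconclusive means only one of the two criteria is met; inactive means mean below 60% and not all replicates reaching 60%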;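 further: luciferase light reporting Pax8 driven TPO promoter activity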
Shn3 3UTR inh: reduction of Shn3 3'UTR firefly luciferase signal, primary screen, Schnurri-3 inhibitor project, cell-based, Clone20 osteoblasts, set 2; Clone20 osteoblast Shn3 3'UTR firefly luciferase, 24 h; inhibition, % at 12.5 µM; 0.52% of 360,000 active;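 active means mean inhibition of at least 75% with every replicate also reaching 75%; inconclusive means mean inhibition at least 75% but some replicate below; inactive means mean inhibition below 75%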
Large screens that a line does not name were inactive; ! = not confirmed by another sample. Only some compounds are listed: those with a hit (about 2.1% of all), similar ones and a draw of the others.

Cc1ccccc1NC(=O)C(Cl)=C(Cl)Cl	EBV LMP1 NFkB 90.0, PAX8 inh HTS 93.9
Cc1ccc(S(=O)(=O)N2CCN(C(=O)CSc3nnnn3C)C2)cc1	EBV LMP1 NFkB 62.1 (no result: PAX8 inh HTS)
N#Cc1ccccc1NC(=O)C1SC(=Nc2ccccc2)C(C(=O)Nc2ccc(Cl)cc2)=C1N (stereo not drawn)	TRPM1 prom inh 72
C[C@@H]1CCCCO[C@H](CN(C)C(=O)NC2CCCCC2)[C@H](C)CN([C@@H](C)CO)C(=O)c2cc(NC(=O)Nc3ccc(C(F)(F)F)cc3)ccc2O1	PAX8 inh HTS 71.4 (no result: TRPM1 prom inh, aSyn 5UTR inh, EBV LMP1 NFkB, Shn3 3UTR inh)
CCCN1C(=O)S/C(=C\c2ccc(N3CCOCC3)o2)C1=O	Shn3 3UTR inh 89
Cc1c(CCOC(=O)CC23CC4CC(CC(C4)C2)C3)sc[n+]1CC(=O)c1ccc(Br)cc1	Shn3 3UTR inh 94 (no result: PAX8 inh HTS)
COC(=O)CCC(=O)OC1(C)C(=O)C=C2C=C(C3CC3)N(CC3CC3)C=C2C1=O (stereo not drawn)	EBV LMP1 NFkB 50
O=C(C[C@H]1C[C@@H]2c3cc(NC(=O)Nc4ccc(C(F)(F)F)cc4)ccc3O[C@@H]2[C@@H](CO)O1)NCc1ccc(Cl)cc1	PAX8 inh HTS 88.7 (no result: TRPM1 prom inh, aSyn 5UTR inh, EBV LMP1 NFkB, Shn3 3UTR inh)
C=CCn1c(=O)n(C(=O)OCC)c2cc(Br)ccc21	none
Cc1sc(NC(=S)NC(=O)CCc2ccccc2)c(C(N)=O)c1C	PAX8 inh HTS 82.8 (no result: aSyn 5UTR inh)
Cc1nnc(NC(=O)CSc2n[nH]c(-c3ccccc3)n2)s1	none
Clc1ccc(C2=Nn3c(Cn4nnc5ccccc54)nnc3SC2)cc1	none (no result: TRPM1 prom inh, EBV LMP1 NFkB)
CC(C)N1CCC(=NNc2ccc(S(=O)(=O)N3CCOCC3)cc2[N+](=O)[O-])CC1	none
O=C(NCCc1ccccc1)C(c1cccs1)N(C(=O)CCl)c1ccc(Cl)cc1 (stereo not drawn)	TRPM1 prom inh 86, PAX8 inh HTS 111
O=C1c2ccccc2CN1CCSC(=S)N1CCSCC1	none (no result: TRPM1 prom inh, EBV LMP1 NFkB, PAX8 inh HTS, Shn3 3UTR inh)
CCCCCCc1cc2cc(C(=O)Nc3ccc(OC)cc3)c(=O)oc2cc1O	none
O=C(NCCc1ccccc1)c1cnc2ccccn2c1=O	none (no result: PAX8 inh HTS)
CC(C)(C)NCC(=Cc1ccccc1)C(=O)c1ccccc1	TRPM1 prom inh 98, EBV LMP1 NFkB 87, PAX8 inh HTS 74, Shn3 3UTR inh 97 (no result: aSyn 5UTR inh)
C(=N\Nc1ccc2nncn2n1)/c1ccccn1	aSyn 5UTR inh 66.6
CC(NC(=O)C1CCC(CNC(=O)[C@@H]2Cc3ccccc3CN2)CC1)c1ccccc1 (stereo partly drawn)	none
COc1ccc2cc[nH]c2c1	aSyn 5UTR inh 70.8
COc1cc(N=c2ssnc2Cl)c(OC)cc1Cl	Shn3 3UTR inh 94.9!
O=C(COc1ccccc1N1C(=O)C2C3C=CC(C3)C2C1=O)c1ccccc1 (stereo not drawn)	none
O=[N+]([O-])c1cc(S(=O)(=O)N2CCCC2)ccc1SCCO	none
N#C[C@H]1[C@@H](c2ccc(C#CC3CCCCC3)cc2)[C@@H](CO)N1C(=O)Cc1ccccn1	PAX8 inh HTS 61 (no result: TRPM1 prom inh, aSyn 5UTR inh, EBV LMP1 NFkB, Shn3 3UTR inh)
c1ccc(C2=NN(c3ccccc3)CC2)cc1	none
COc1ccc(S(=O)(=O)NCC(c2cccnc2)N2CCN(c3ccccc3)CC2)cc1C (stereo not drawn)	none (no result: PAX8 inh HTS)
COC(=O)c1c(-c2ccc(C)cc2)csc1NC(=O)c1c(-c2ccccc2)noc1C	aSyn 5UTR inh 68 (no result: TRPM1 prom inh, EBV LMP1 NFkB, Shn3 3UTR inh)
COc1ccc(C(=O)Nn2c(SCC(=O)NC3CCCC3)nc3ccccc3c2=O)cc1	none (no result: PAX8 inh HTS)
COc1ccccc1S(=O)(=O)N1CC[C@@H]2[C@H]1c1cc(-c3ccccc3)ccc1N(C)[C@H]2CO	none (no result: TRPM1 prom inh, aSyn 5UTR inh, EBV LMP1 NFkB, Shn3 3UTR inh)
CC(C)N(C(=O)[C@H]1C[C@H](CC(=O)NCc2ccco2)C(=O)N2CCc3c([nH]c4cc(-c5ccco5)ccc34)[C@]12C)C(C)C	none (no result: aSyn 5UTR inh)
O=Nc1ccc(O)c2ncccc12	Shn3 3UTR inh 86
CCCCCCC1CC(C)(C(=O)CNc2nncs2)OC1=O (stereo not drawn)	none
C#CC[N+](C)(C)CCCCCCCCC	aSyn 5UTR inh 65
COC1=C(OC)C(=O)C(Sc2ccc3ccccc3c2)=CC1=O	Shn3 3UTR inh 86.8 (no result: aSyn 5UTR inh)
COc1ccc(N2Cc3ccccc3C2=O)cc1	EBV LMP1 NFkB 80.6
C=CC[C@@H](CC(=O)N(CCO)Cc1ccccc1)C(=O)N[C@@H](COC(=O)[C@@H](CC=C)Cc1ccc(F)cc1)Cc1c[nH]c2ccccc12	none (no result: aSyn 5UTR inh)
O=C(Oc1ccc(C(=S)N2CCOCC2)cc1Cl)c1ccccc1F	none
Cn1cc(C(=O)c2ccc(Cl)cc2Cl)cc1C(=O)N/N=C(\N)COc1ccc(F)cc1	none (no result: PAX8 inh HTS)
O=C1C=C(N2CCN(c3ccccn3)CC2)C(=O)c2c(O)ccc(O)c21	TRPM1 prom inh 92 (no result: aSyn 5UTR inh)
Cc1cc2c(cc1S(=O)(=O)NCCc1ccc(Cl)cc1)OCC(=O)N2	none (no result: TRPM1 prom inh)
Cc1ccc(NC(=O)C2CCN(S(=O)(=O)c3ccc4c(c3)NC(=O)C(C)S4)CC2)c(C)c1 (stereo not drawn)	none
O=C1CCN(Cc2ccccc2)C(=O)N1	none (no result: aSyn 5UTR inh)
Cn1cnc([N+](=O)[O-])c1Sc1nc(N)nc2c1ncn2C1OC(CO)C(O)C1O (stereo not drawn)	none (no result: aSyn 5UTR inh, PAX8 inh HTS)
CCOC(=O)CNC(=O)c1cnn2cccnc12	none (no result: PAX8 inh HTS)
COc1ccc(Cc2nnc(NC(=O)c3c(-c4ccccc4)noc3C)s2)cc1	EBV LMP1 NFkB 53 (no result: PAX8 inh HTS)
Cn1cc(C(=O)c2ccc(Cl)cc2Cl)cc1C(=O)N/N=C(\N)COc1ccc(Cl)cc1	PAX8 inh HTS 69.6
COc1ccc(NC(=O)Nc2cccc3c2O[C@H](CN(C)S(=O)(=O)c2c(C)noc2C)[C@@H](C)CN([C@H](C)CO)C3=O)cc1	none (no result: aSyn 5UTR inh)
NC(=O)c1sc2nc3c(c(-c4cccs4)c2c1N)CCCCC3	EBV LMP1 NFkB 71.7 (no result: PAX8 inh HTS)
Clc1ccc(C[n+]2cc(-c3ccccc3)n3c2CCCCC3)c(Cl)c1	PAX8 inh HTS 81, Shn3 3UTR inh inconclusive
CN(C)C/C=C/C(O)(c1ccccc1)c1ccccc1	none

Screening results (PubChem BioAssay)
